What all share (assay): NCI-60 one-dose screen, 48 h (100 = growth as untreated, 0 = no growth, -100 = all killed)
What all share (settings): 10 µM unless noted

The subject of experiment [1] is NCI-H23 lung.
The subject of experiment [2] is NCI-H226 lung.
Experiment [3] has as its system NCI-H322M lung.
For experiment [4], the system named is HOP-62 NSCLC.
In experiment [5] the test system is NCI-H460 lung.
Experiment [6] deals with HOP-92 NSCLC.
In experiment [7] the test system is NCI-H522 lung.
Experiment [8] deals with A549/ATCC NSCLC.
The subject of experiment [9] is 786-0 renal.
Experiment [10] has as its system COLO 205 colon.
Experiment [11] has as its system DU-145 prostate.
Experiment [12] relates to K-562 leukemia.
Experiment [13] has as its system MALME-3M melanoma.
Experiment [14] deals with MDA-MB-231 breast.
Experiment [15] relates to SF-268 CNS.
Experiment [16] has as its system SF-295 CNS.
In experiment [17] the test system is SF-539 CNS.
Experiment [18] relates to UACC-257 melanoma.
Experiment [19] concerns M14 melanoma.
For experiment [20], the system named is RXF 393 renal.

Each structure is given as a SMILES string. Compounds without any hit were thinned out: in the full panel of roughly 83,000, 20% have a hit.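 Step 1: grow cells in 96-well plates. Step 2: add test compound at a single concentration. Step 3: incubate 48 h. Step 4: record percent growth.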 A number with no mark means an inactive call. Calls of active or inactive are those of the source. The calls were made as follows: active = growth percent below 10; inactive = the rest.

From PubChem BioAssay (NCI) come the findings set out here.

Turning to `O=C(O)CCCCCCCCCCCCCCC(=O)O`, the growth in experiment [1] was 103%; in [2], 85.3%; in experiment [3] it was 100%; in experiment [4], 99.1%; in [5] it was 110%; in experiment [6] it was 85.1%. The growth in experiment [7] is 89.6%; in experiment [8] it was 90.5%; in experiment [9] it was 102%; in experiment [10] it was 108%; in experiment [11], 106%; in experiment [12], 109%. The growth in [13] is 101%; in experiment [14], 98.2%; in [15], 98.9%; in experiment [16], 101%; in experiment [17] it was 105%; in [18], 95.6%. Also, the growth in [19] was 107%.
On to `COc1ccccc1/C=C1\Oc2cc(OCCCN3CCCC3)ccc2C1=O`, for which the growth in experiment [1] is 83%; in experiment [2], 98.7%; in experiment [3] it was 96.5%; in experiment [4], 88.5%; in [5] it was 95.9%; in [6] it was 63.1%. Besides, the growth in experiment [7] was 104%; in [8], 99.9%; in experiment [9] it was 94%; in experiment [10], 96.4%; in experiment [11], 98%; in experiment [12] it was 4.95% (active). For the same compound, the growth in experiment [13] was 96.5%; in experiment [14] it was 86.5%; in experiment [15], 90.3%; in [16], 99.2%; in [17], 76.4%; in experiment [18] it was 109%. Also, the growth in experiment [19] was 100%.
Turning to `COc1ccc(/C=C/c2n[nH]c3ccc(N4CCOC4=O)cc23)cc1`, the growth in [1] is 12.4%; in experiment [2], 6.06% (active); in experiment [3], 8.47% (active); in [4] it was -1.37% (active); in [5] it was 1.61% (active); in experiment [6], -8.15% (active). Also, the growth in [7] is 51.3%; in experiment [8] it was 1.87% (active); in [9], 11.3%; in [10], -17.4% (active); in [11] it was 14.7%; in experiment [13], 59.9%. The growth in experiment [14] was 14.6%; in experiment [15], 13%; in experiment [16] it was 32.8%; in experiment [17], -1.43% (active); in experiment [18], 38.4%; in [19], 26.9%.
Turning to `COc1ccc(C2=C(c3ccccc3)c3ccc(OC(C)=O)cc3OC2(C)C)cc1`, the growth was 79.8% in experiment [1]; 86.3% in [2]; 102% in [3]; 107% in experiment [4]; 84.8% in experiment [5]; 81.1% in [6]. The growth was 88.8% in [7]; 87.7% in experiment [8]; 101% in experiment [9]; 108% in [10]; 105% in [11]; 107% in experiment [13]. The growth was 68.2% in experiment [14]; 95.8% in experiment [20]; 102% in [15]; 72.3% in experiment [16]; 102% in experiment [17]; 145% in experiment [18]. The growth in experiment [19] was 110%.
With `CCOC(=O)c1c(SC)nn(-c2cc(=O)[nH]c3ccc(Br)cc23)c1N`, the growth in [1] is 96%; in experiment [2], 99.2%; in experiment [3], 106%; in [4] it was 89.7%; in [5], 87.8%; in [6], 95.8%. Also, the growth is 95.1% in experiment [7]; 98.1% in experiment [8]; 97.6% in experiment [9]; 98.2% in [10]; 94.6% in experiment [11]; 105% in experiment [13]. In addition, the growth was 110% in [14]; 90.7% in experiment [15]; 107% in experiment [16]; 102% in experiment [17]; 112% in [18]; 109% in experiment [19].
As to `Cc1ccc2[nH]c(=O)cc(-n3nncc3COc3ccc(C=O)cc3)c2c1`, the growth was 103% in experiment [1]; 90.3% in experiment [2]; 103% in experiment [3]; 101% in [4]; 106% in [5]; 95.6% in experiment [6]. Moreover, the growth in experiment [7] was 89.7%; in experiment [8], 103%; in [9] it was 102%; in [10], 128%; in experiment [11] it was 105%; in experiment [13], 100%. The growth in [14] was 101%; in experiment [15], 102%; in experiment [16], 104%; in [17], 99.4%; in experiment [18], 116%; in experiment [19], 103%.
On to `Cn1c2c(Cl)c(Cl)ccc2c2cc(N)[nH]c(=O)c21`, for which the growth in experiment [1] was 76.2%; in [2], 59.2%; in experiment [3], 103%; in experiment [4], 51.3%; in experiment [5], 81.9%; in [6] it was 29.9%. Besides, the growth is 92.4% in experiment [7]; 15.1% in experiment [8]; 70.2% in [9]; 92.1% in experiment [10]; 84.2% in experiment [11]; 102% in experiment [13]. The growth was 68.5% in experiment [14]; 80.9% in experiment [15]; 53.7% in [16]; 82.8% in [17]; 97.9% in [18]; 97.8% in experiment [19].
Regarding `COc1cc2nc(-c3ccc(C(F)(F)F)cc3)cc(OCCCN3CCCCC3)c2cc1OC`, the growth in [1] is 57.9%; in experiment [2], -11.8% (active); in experiment [3], 62.3%; in experiment [4] it was 57.6%; in experiment [5] it was 17.7%; in experiment [6] it was 27.9%. The growth is 33.6% in experiment [7]; 44.4% in experiment [8]; 48.4% in experiment [9]; 45.3% in [11]; 12.8% in [12]; 39.9% in experiment [13]. Moreover, the growth in experiment [14] was 27.7%; in [20], 26.9%; in [15] it was 50.6%; in experiment [16] it was -46.8% (active); in experiment [17], 46.1%; in [18], 10.1%. Further, the growth in [19] was -19.2% (active).
In the case of `Cc1c(C(=O)NO)sc2ncnc(Nc3ccc(NC(=S)Nc4ccccc4)cc3)c12`, the growth was 96.5% in [1]; 104% in experiment [2]; 107% in experiment [3]; 101% in experiment [4]; 102% in [5]; 115% in experiment [6]. Also, the growth is 92.1% in experiment [7]; 101% in [8]; 99.1% in experiment [9]; 107% in experiment [11]; 103% in [12]; 99.5% in experiment [13]. In addition, the growth in experiment [14] was 95%; in experiment [20] it was 104%; in experiment [15], 98.2%; in experiment [16], 98.3%; in experiment [17] it was 100%; in experiment [18], 99.4%. Moreover, in experiment [19], the growth was 104%.
